High-throughput results (PubChem)
CCT chaperon mod: modulators of cytosolic chaperonin (CCT/TRiC) activity; purified chaperonin ATPase assay, HTRF ADP detection, 30 min; activity change, % (test concentration not listed), hits read low; hit rate 0.3% among 360,000; AID 651819; in the data active = activity change below about -30%
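First, chaperonin was dispensed at 40 nM or 20 nM final depending on batch activity. Next, compounds were pinned at 76 uM and ATP added at 10 uM. After 30 min at 37 °C, ADP detection reagents ran 30 min at ambient temperature.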
gsp antagonist: gsp mutant antagonism. AID 624288. Potency, µM (doses to about 76.9 µM), actives largely listed as inhibitors. hit rate 0.4% among 340,000. gsp-mutant cells, cAMP HTRF, 30 min; calls by dose curve; cell line not stated here;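 also: intracellular cAMP measured with PDE inhibitor Ro 20-1724 present during compound exposure; nearly all actives have a fitted effect of over 65% in size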
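Cells, 2000/well, grown 16–24 h in DMEM 10% FBS with 0.5 mg/ml G418, then compounds plus […] (300 uM addition stock), 30 min at 37C. cAMP read by HTRF (cAMP-d2 and anti-cAMP antibody-K in lysis buffer) after 30 min RT.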
TSHR antag: antagonists of human thyroid stimulating hormone receptor; P16473; TSHR-expressing cells, TSH-stimulated cAMP HTRF, 2 h; active compounds read low; activity change, negative = inhibition, % at 11.5 µM; hit rate 0.2% among 330,000; AID 504810;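 active = activity change below a set negative limit, meaning inhibition stronger than a set level, cut at about -70% in these data; inconclusive = activity change between two set negative limits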
Target sequence (P16473 whole entry, looked up): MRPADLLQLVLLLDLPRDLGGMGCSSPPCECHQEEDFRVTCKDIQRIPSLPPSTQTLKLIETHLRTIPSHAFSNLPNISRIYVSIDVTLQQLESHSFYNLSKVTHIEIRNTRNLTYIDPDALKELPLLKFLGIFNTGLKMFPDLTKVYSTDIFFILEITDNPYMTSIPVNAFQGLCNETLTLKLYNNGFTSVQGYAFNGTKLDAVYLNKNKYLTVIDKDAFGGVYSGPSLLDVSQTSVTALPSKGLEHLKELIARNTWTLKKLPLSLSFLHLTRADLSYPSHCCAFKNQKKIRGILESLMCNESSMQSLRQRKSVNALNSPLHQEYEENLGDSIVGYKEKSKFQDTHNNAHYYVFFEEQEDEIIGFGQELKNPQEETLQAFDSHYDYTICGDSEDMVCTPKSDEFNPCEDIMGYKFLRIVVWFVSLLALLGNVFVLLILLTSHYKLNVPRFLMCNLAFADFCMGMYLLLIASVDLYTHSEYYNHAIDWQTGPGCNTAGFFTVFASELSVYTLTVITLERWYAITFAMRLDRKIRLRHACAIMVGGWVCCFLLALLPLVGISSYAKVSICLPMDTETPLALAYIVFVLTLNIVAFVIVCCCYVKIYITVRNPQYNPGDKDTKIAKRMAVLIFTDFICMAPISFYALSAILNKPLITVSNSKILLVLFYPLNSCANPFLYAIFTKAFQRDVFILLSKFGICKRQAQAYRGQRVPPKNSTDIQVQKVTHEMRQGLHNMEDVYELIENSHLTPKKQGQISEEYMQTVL
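TSHR-expressing cells were treated with compounds, then stimulated with TSH at EC80 (4nM final) for 2 hours at 37 deg C. Cellular cAMP was measured by HTRF competition between lysate cAMP and cAMP-d2 for a cryptate-labelled anti-cAMP antibody.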
uPA generation: inhibitors of cell surface uPA generation; cell surface uPA generation assay, qHTS; hit rate 0.31% among 330,000; Potency, µM (top dose mostly 38.3 µM), hits mostly inhibitors; active = well fitted inhibition curve with a large enough effect; inconclusive = small, poorly fitted or top-dose-only effect; inactive = no such curve, though single readings can be large or run the other way; tested in mouse RAW 264.7 cells; also: nearly all actives have a fitted effect of over 55% in size
gsp agonist: activates gsp, the McCune-Albright syndrome mutation. gsp mutant cells, cAMP HTRF, 30 min. Potency, µM (series often up to 76.9 µM), most hits filed as activators. hit rate 0.13% among 340,000. AID 624287; active = well fitted activation curve with a large enough effect; inconclusive = small, poorly fitted or top-dose-only effect, or another doubt; inactive = no such curve, though single readings can be large or run the other way; cell line not stated here;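 also: phosphodiesterase inhibitor Ro 20-1724 added with compounds to block cAMP breakdown; nearly all actives have a fitted effect of over 60% in size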
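Cells stably selected in G418 were plated at 2000/well, grown 16-24 hr, then given compounds in DMSO with the PDE inhibitor […] (300 uM solution added) for 30 min at 37C; cAMP was read by HTRF.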
Mm-Cpn inhibitor: blocks the Methanococcus maripaludis chaperonin Mm-Cpn | AID 504842 | hit rate 0.031% among 330,000 | purified Mm-Cpn ATPase, ADP Transcreener TR-FRET | Potency, µM (highest dose often 76.9 µM), most hits filed as inhibitors; active = well fitted inhibition curve with a large enough effect; inconclusive = small, poorly fitted or top-dose-only effect; also: nearly all actives have a fitted effect of over 80% in size
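TR-FRET (320 nm excitation; 590 and 665 nm emission) reports ADP made from 10 uM ATP by 25 nM enzyme; compounds were preincubated 10 min, reaction run 30 min, both at 37°C.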
Each line names hits and unclear results; the compound was inactive in the other large screens. Most compounds without a hit are left out; they make up all but 1.2% or so of the library.

N#Cc1c(C(F)(F)F)cc(-c2ccc(Cl)cc2)[nH]c1=O	gsp antagonist 35µM, TSHR antag inconclusive
Cc1ccc(C2=NNC(c3cccc(F)c3)S2)cc1 (centres undefined)	uPA generation inconclusive, gsp agonist inconclusive
Cc1ccc(S(=O)(=O)N2CCCCC2CCNC(=O)C(=O)NCc2ccco2)cc1 (centres undefined)	none
Cc1ccc(SCc2c(C(=O)N/N=C/c3ccc4c(c3)OCO4)nnn2-c2nonc2N)cc1	gsp antagonist inconclusive
CC(=O)N1CCc2cc(Br)cc(S(=O)(=O)N3CCC(C(=O)O)CC3)c21	TSHR antag -106
Nc1nc(N)c2cc(Sc3ccc4ccccc4c3)ccc2n1	uPA generation 2µM
CCO[C@@H]1OC(C(=O)NCc2ccccc2)=C[C@H](C2CCCCC2)[C@H]1CCCO	gsp antagonist 11.2µM (no result: Mm-Cpn inhibitor)
Cc1nn(-c2cccc(Cl)c2)c2c1C(c1ccncc1)C(C#N)=C(N)O2 (centres undefined)	gsp antagonist 40µM
O=C(Nc1ccccc1Cl)c1c(F)c(F)c(F)c(F)c1F	none (no result: TSHR antag, Mm-Cpn inhibitor)
CCOC(=O)N1CCN(C(=O)CSCC(=O)Nc2nc(-c3ccc4c(c3)OCO4)cs2)CC1	gsp antagonist 35.5µM (no result: uPA generation)
CC1CN(S(=O)(=O)c2ccc(C(=O)Nc3nnc(-c4ccco4)o3)cc2)CC(C)O1 (centres undefined)	gsp agonist inconclusive
Cc1cc(C)c(NC(=O)CN(C)CC(=O)N(C)CC(=O)Nc2c(Cl)cccc2Cl)c(C)c1	CCT chaperon mod -57
CCOc1cc(NC(=S)NCC2CCCO2)c(OCC)cc1NC(=O)c1ccc(F)cc1 (centres undefined)	none
N#Cc1ccc(N2CCc3ccccc3C2)c([N+](=O)[O-])c1	none
CN1C(=O)/C(=C/c2cccc(Cl)c2)Sc2ccc(C(=O)N3CCCC3)cc21	gsp antagonist 8.9µM, uPA generation inconclusive
CCOc1ccc(Br)cc1C1=CC(=O)C[C@H](c2ccc(OC)cc2)C1	uPA generation 2.82µM (no result: gsp agonist)
Cc1ccc2c(C)cc(=S)[nH]c2c1	gsp agonist 22µM
O=C(CCCn1c(=O)[nH]c2ccsc2c1=O)N1CCN(c2ccccn2)CC1	gsp agonist inconclusive
Nc1nc2ccccc2n1C(=O)c1ccccc1	uPA generation 2.8µM
CCc1ccc(/C=C2\SC(=S)N(CCCC(=O)NCCCN3CCOCC3)C2=O)cc1	none (no result: gsp antagonist, TSHR antag, uPA generation, Mm-Cpn inhibitor)
Cc1ccc(OCC(=O)NNc2c3ccccc3nc3ccccc23)cc1	gsp antagonist 28.2µM
CC1=C(C(=O)N(C)C)CC(CC(=O)NC(c2ccccc2)c2ccccc2)C(=O)N1Cc1ccc(F)cc1 (centres undefined)	none (no result: gsp antagonist, TSHR antag, uPA generation, Mm-Cpn inhibitor)
OCC[C@H]1C[C@H](O)[C@@H](O)[C@]2(CCCO2)O1	CCT chaperon mod -65 (no result: TSHR antag, Mm-Cpn inhibitor)
N#Cc1c(C(F)(F)F)cc(-c2cccc(Cl)c2)[nH]c1=O	gsp antagonist 35µM
N#C/C(C(N)=O)=c1/ccc2c(c1)N1C3=C(CCCC3)CC3CCCCC31N=2 (centres undefined)	CCT chaperon mod -37
Cc1ccc(C(=O)O)cc1NC(=O)c1cccs1	none (no result: uPA generation)
O=C(O)c1sccc1NC(=O)c1c(Cl)cccc1Cl	gsp antagonist inconclusive
COc1ccc(C)cc1NC(=O)c1sc2ncnc(N3CCN(c4ccccn4)CC3)c2c1C	CCT chaperon mod -139, gsp antagonist inconclusive
C=CCOc1c(Cl)cc(CNc2ccc(C)c(Cl)c2)cc1OC	none (no result: CCT chaperon mod, gsp antagonist, uPA generation, gsp agonist)
Cc1ccccc1OCC(=O)Nc1cccc(S(=O)(=O)NC2=NCCCCC2)c1	gsp agonist inconclusive
C/C(=N\Nc1cc(C)nc(-c2ccccc2O)n1)c1ccccc1O	gsp antagonist 45µM, uPA generation inconclusive
COc1cc(C(=O)NCCN2C(=O)S/C(=C\c3cccs3)C2=O)cc(OC)c1OC	gsp antagonist inconclusive
COCC(=O)Nc1ncc(S(=O)(=O)c2ccc([N+](=O)[O-])cc2)s1	none
COc1ccccc1-c1cc(SC)c(C#N)c(=O)o1	gsp antagonist inconclusive, uPA generation 11µM
COc1ccc(N=Cc2ccc[nH]2)cc1	uPA generation inconclusive
O=C(Nc1ncc(S(=O)(=O)c2ccc([N+](=O)[O-])cc2)s1)c1cccc2ccccc12	TSHR antag -82
COc1ccccc1C(=O)Nc1nc2cc3c(cc2s1)OCO3	gsp agonist inconclusive
CC(=O)OC(CC(=O)O)C[N+](C)(C)C (centres undefined)	none (no result: gsp agonist)
CCCN(C(=O)COC(=O)C12CCC(=O)N1c1ccccc1S2)c1c(N)n(Cc2ccccc2)c(=O)[nH]c1=O (centres undefined)	Mm-Cpn inhibitor inconclusive
Cc1cccc(CC(=O)NCC(=O)NCc2cc(=O)n(C)c(=O)n2C)c1	TSHR antag -90, gsp agonist inconclusive
CCC(=O)N1CCc2cc(S(=O)(=O)N(C)c3ccc(OC)cc3OC)ccc21	none
CCOc1ccc(OCC(=O)OCC(=O)Nc2ccc3[nH]c(=O)[nH]c3c2)cc1	none
CCOC(=O)C1CCN(S(=O)(=O)c2ccc(CN3C(=O)c4cccnc4C3=O)cc2)CC1	none
CCOc1ccc(NC(=S)NCc2nc3ccccc3[nH]2)cc1	none
COc1ccc(-c2nc3cc(C)ccn3c2NC(=O)c2c(F)cccc2Cl)cc1	none
COc1ccc(NC(=O)CSCC(=O)OCc2cccc(OC)c2OC)cc1	none
CCC(NC(=O)Nc1nccs1)(C(F)(F)F)C(F)(F)F	none
CCn1ncc(C2=NOC(C(=O)NCC(C)C)C2)c1C (centres undefined)	none
COc1ccc(-n2c(C)nc3sc4c(c3c2=O)CCCC4)cc1	none (no result: CCT chaperon mod, gsp antagonist, uPA generation, gsp agonist)
O=C(COc1ccc2ccccc2c1Br)Nc1cccnc1	gsp agonist 6.31µM
Fc1cccc(Cl)c1C1Nc2cccc3cccc(c23)N1	none
CCOC(=O)c1nc(C)sc1-c1ccnn1S(=O)(=O)c1ccc(C)cc1	TSHR antag -78
CN(C(=O)COC(=O)c1ccccc1OCc1ccc(F)cc1)C1CCS(=O)(=O)C1 (centres undefined)	none
CCN(CC)CC(=O)c1c(N)n(Cc2ccccc2)c(=O)n(C)c1=O	none
COc1ccccc1NC(=O)N1CCCC(CNC(=O)c2ccccc2Cl)C1 (centres undefined)	gsp antagonist 45µM
O=C(Nc1nc(-c2ccccn2)cs1)c1ccc2c(c1)OCCO2	uPA generation 2.5µM, gsp agonist inconclusive
